This note sets out measurements from PubChem BioAssay (NCATS).

Records with an inconclusive call do not appear. Entries that show only a call come without a potency. Calls of active or inactive are those of the source. Calls come from the whole dose curve; as a rule, active = well fitted curve in the direction sought with a large enough effect; inconclusive = small, poorly fitted or top-dose-only effect, or another doubt; inactive = no such curve, though single readings can be large; an effect the other way counts as inactive or inconclusive.

Test [1] is described as follows: qHTS for Inhibitors of Ubiquitin-specific Protease USP2a Using CHOP2 as the Reporter: K633 Counterscreen (AID 652168). Particulars: No-enzyme DiUb K48 IQF substrate fluorescence interference, kinetic; series mostly up to 57.5 µM. An outline of the steps: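 Detection-system control: fluorescence of K48-linked DiUb-4IQF substrate (100 nM as added) tracked over time, Ex 525/Em 598, with pinned compounds and no enzyme, in pH 8 Tris buffer containing beta-mercaptoethanol and 0.05% Chaps.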
(In general: qHTS replaces the single test concentration by a dilution series.)

The nature of test [2]: qHTS for Inhibitors of Ubiquitin-specific Protease USP2a Using CHOP2 as the Reporter: Cytotox Assay (AID 652170). Note: nearly all actives have a fitted effect of over 70% in size. Note: potency is the fitted concentration of half-maximal effect. To be noted: HCT116 viability, CellTiter-Glo luminescence, 72 h; series mostly up to 46.1 µM. The gist of the method:
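Cytotoxicity read as ATP luminescence (CellTiter-Glo) after 72 hr compound treatment at 37 deg C. Cells: HCT116, 600/well in DMEM plus 10% FBS. Normalization between DMSO-treated cells and cell-free wells.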

Test [3] deals with Ubiquitin carboxyl-terminal hydrolase 2 (Homo sapiens) (UniProt O75604). The test is described as follows: qHTS for Inhibitors of Ubiquitin-specific Protease USP2a Using CHOP2 as the Reporter: K484 Substrate (AID 652173).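 Note: cleavage of internally quenched K48 di-ubiquitin substrate measured as rising fluorescence over time; nearly all actives have a fitted effect of over 70% in size.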 Note: potency is the fitted concentration of half-maximal effect. Particulars: USP2 cleavage of DiUb K48 IQF substrate, fluorescence; series mostly up to 57.5 µM. An outline of the steps: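 Kinetic fluorescence (Ex 525/Em 598) tracked cleavage of an internally quenched K48 di-ubiquitin substrate, added as a 100 nM solution. The enzyme was added as a 5 nM USP2 solution before compound pinning, with no-enzyme controls. Buffer: Tris pH 8, beta-mercaptoethanol, CHAPS.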

Test [4] can be described thus: Cell Proliferation Assay against the TMD8 Cell Line (AID 651645).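 Note: cells exposed to compound for 48 h before reading.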 Particulars: TMD8 DLBCL cell line proliferation/viability; at 46.1 µM (top of the series). The gist of the method: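 500 TMD8 cells/well, RPMI + Glutamax, no phenol red, 5% FBS; cpd added immediately; 48 h, 37C, 5% CO2; CellTiter-Glo, luminescence. Controls: DMSO = 100%, bortezomib 9.2 uM final = 0%.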

Test [5] is described as follows: Cell Proliferation Assay against the HBL1 Cell Line (AID 651646).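 Note: cells exposed to compound for 48 h before reading.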 To be noted: HBL1 DLBCL cells; at 46.1 µM (top of the series). The gist of the method:
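CellTiter-Glo luminescence after 48 h compound exposure at 37C gives percent activity, with DMSO as 100% and 9.2 uM bortezomib final as 0%. Cells: 500 log-phase HBL1 per well, RPMI plus 5% FBS.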

In test [6] the target is Tyrosine-protein kinase Yes (Homo sapiens) (UniProt P07947). In words: qHTS for small molecule inhibitors of Yes1 kinase: Primary Screen (AID 686947). Note: nearly all actives have a fitted effect of over 60% in size. Particulars: Yes1 kinase biochemical qHTS inhibition; series mostly up to 76.9 µM. An outline of the steps: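 ADP-Glo luminescence reports ADP formed by 4 nM Yes1 phosphorylating poly(E4Y) (0.3 mg/mL) with 0.1 mM ATP for 60 min at room temperature, following 20 min compound preincubation; normalised between DMSO wells with and without enzyme.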

The nature of test [7]: qHTS for small molecule inhibitors of Yes1 kinase: Counter Assay (AID 686950).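 Note: no kinase present so only ADP-Glo detection of a fixed ADP amount is tested; luminescence from ADP-Glo reporting ADP in a fixed ATP and ADP mixture.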 Particulars: series mostly up to 76.9 µM. An outline of the steps: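 ADP-Glo luminescence read after a 60 min room-temperature incubation of compound with an ATP/ADP mix (0.08 mM/0.02 mM) and no kinase, following a 20 min compound preincubation. Signal scaled between ATP+ADP (max) and 0.1 mM ATP-only (min) wells; Tris pH 7.5, Mg2+, DTT.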

Chain of Ubiquitin carboxyl-terminal hydrolase 2 (Homo sapiens) (O75604 whole entry, looked up): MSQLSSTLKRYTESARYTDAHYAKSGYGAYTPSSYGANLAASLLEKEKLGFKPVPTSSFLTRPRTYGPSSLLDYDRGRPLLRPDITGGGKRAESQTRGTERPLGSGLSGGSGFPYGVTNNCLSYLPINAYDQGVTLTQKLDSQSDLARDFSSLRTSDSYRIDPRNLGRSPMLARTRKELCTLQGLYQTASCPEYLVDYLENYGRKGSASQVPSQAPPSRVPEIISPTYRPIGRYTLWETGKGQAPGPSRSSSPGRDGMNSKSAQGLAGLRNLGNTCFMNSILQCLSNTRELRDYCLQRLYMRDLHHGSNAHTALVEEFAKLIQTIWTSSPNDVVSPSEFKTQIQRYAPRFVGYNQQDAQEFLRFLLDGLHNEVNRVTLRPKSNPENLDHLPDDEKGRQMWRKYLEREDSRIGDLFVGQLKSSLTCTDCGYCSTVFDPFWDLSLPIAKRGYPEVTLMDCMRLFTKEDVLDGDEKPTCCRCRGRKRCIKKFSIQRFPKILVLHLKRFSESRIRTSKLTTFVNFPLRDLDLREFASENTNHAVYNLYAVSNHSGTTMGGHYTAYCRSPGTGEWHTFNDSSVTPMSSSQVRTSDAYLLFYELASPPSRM
Chain of Tyrosine-protein kinase Yes (Homo sapiens) (P07947 whole entry, looked up): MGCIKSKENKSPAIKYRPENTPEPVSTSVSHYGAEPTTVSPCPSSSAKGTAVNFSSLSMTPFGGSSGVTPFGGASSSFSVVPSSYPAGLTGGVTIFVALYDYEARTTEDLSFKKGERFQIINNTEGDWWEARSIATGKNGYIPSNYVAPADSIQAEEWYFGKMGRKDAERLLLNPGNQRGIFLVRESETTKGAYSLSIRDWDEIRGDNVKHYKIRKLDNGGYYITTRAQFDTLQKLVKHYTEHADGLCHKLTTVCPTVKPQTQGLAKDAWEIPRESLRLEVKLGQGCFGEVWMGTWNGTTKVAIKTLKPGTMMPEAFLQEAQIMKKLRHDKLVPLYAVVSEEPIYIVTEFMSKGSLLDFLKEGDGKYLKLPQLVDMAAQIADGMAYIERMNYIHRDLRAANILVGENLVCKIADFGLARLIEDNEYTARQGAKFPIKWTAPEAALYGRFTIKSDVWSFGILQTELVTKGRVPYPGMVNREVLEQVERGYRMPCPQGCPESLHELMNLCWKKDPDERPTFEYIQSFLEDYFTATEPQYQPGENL

Regarding `Cc1ccc(S(=O)(=O)Nc2cc([N+](=O)[O-])ccc2C(=O)Nc2nc(-c3ccccc3)cs2)cc1`, the compound was called inactive in test [1]. Also, the Potency in test [2] was 5.26 µM (active); in test [3] it was 0.968 µM (active).
For `Cc1ccc(-c2cc(C(=O)NC3CCCCC3)c3ccccc3n2)cc1C`, in test [1], the compound was called inactive. For the same compound, in test [2], the Potency entry is “inactive”.
Consider `COCOC1CCC(C(=O)Nc2ccc([S+](=O)([O-])Nc3nccs3)cc2)CC1` (stereo not given), for which, in test [1], the outcome was inactive. In addition, the Potency entry in test [2] and in test [3] was “inactive” each time.
Turning to `CN(Cc1nccs1)S(=O)(=O)c1ccc(Nc2nc(-c3ccccc3)cs2)cc1`, in test [1], the compound was called inactive. In addition, in test [2], the Potency result is “inactive”.
For the compound `O=C(Nc1nc(-c2ccc(F)cc2)cs1)c1ccncc1NS(=O)(=O)c1ccccc1Cl`, the outcome in test [1] was inactive. Besides, the Potency entry in test [2] is “inactive”. In test [3], the Potency is 3.06 µM (active).
On to `CC(C)Cc1ccc(-c2csc(Nc3ccc(S(=O)(=O)Nc4nccs4)cc3)n2)cc1`, for which the outcome in test [1] was inactive. In test [2], the Potency result was “inactive”. For the same compound, the Potency in test [3] was 5.44 µM (active).
Regarding `O=C(O)C1CCC(C(=O)Nc2ccc([S+](=O)([O-])Nc3nccs3)cc2)CC1` (stereo not given), the compound was classed as inactive in test [1]. Besides, the Potency result in test [2] and in test [3] was “inactive” in each case.
As for `Cc1ccc(S(=O)(=O)Nc2cnccc2C(=O)Nc2nc(-c3ccc(F)cc3)cs2)cc1`, the compound was classed as inactive in test [1]. Besides, the Potency in test [2] is 20.9 µM (active).
For `N#Cc1cnc(N[S+](=O)([O-])c2ccc(Nc3nc(-c4ccccc4)cs3)cc2)s1`, in test [1], the result was inactive. Further, the Potency entry in test [2] and in test [3] was “inactive” in each case.
As to `Cc1ccc(-c2cc(C(=O)Nc3ccc(S(=O)(=O)O)cc3)c3ccccc3n2)cc1C`, in test [1], the call was inactive. The Potency result in test [2] is “inactive”. For the same compound, the Potency in test [3] was 13.7 µM (active).
For `O=C(Nc1nc(-c2ccccc2)cs1)c1ccncc1NS(=O)(=O)c1ccc(F)cc1Cl`, in test [1], the outcome was inactive. The Potency entry in test [2] was “inactive”. Besides, the Potency in test [3] was 1.93 µM (active).
With `O=C(Nc1ccc(S(=O)(=O)Nc2nccs2)cc1)c1ccnc2ccccc12`, in test [1], the outcome was inactive. In addition, the Potency entry in test [2] was “inactive”. In test [3], the Potency was 21.7 µM (active).
As for `Cc1ccc(S(=O)(=O)Nc2cnccc2C(=O)NCCc2ccccc2)cc1`, the compound was classed as inactive in test [1]. Besides, the Potency result in test [2] was “inactive”.
For `CCCc1ccc(-c2csc(NC(=O)c3ccncc3NS(=O)(=O)c3ccc(C)cc3)n2)cc1`, in test [1], the outcome was inactive. For the same compound, the results for the Potency in test [2] and in test [3] were 20.9 µM (active) and 1.53 µM (active), respectively.
As to `Cc1ccc(S(=O)(=O)Nc2cnccc2C(=O)Nc2nc(-c3cnn(C)c3)cs2)cc1`, the compound was classed as inactive in test [1]. In addition, the Potency entry in test [2] is “inactive”. In addition, in test [3], the Potency was 8.63 µM (active).
As to `O=C(Nc1ccc(S(=O)(=O)Nc2ncc(-c3ccccc3)s2)cc1)c1ccc2ccccc2c1`, the compound was called inactive in test [1]. The Potency result in test [2] was “inactive”. Besides, the Potency in test [3] is 3.06 µM (active).
For `CCCc1ccc(C(=O)Nc2ccc(S(=O)(=O)Nc3nccs3)cc2)cc1`, the compound was called inactive in test [1]. For the same compound, the Potency result in test [2] is “inactive”. For the same compound, the Potency in test [3] is 21.7 µM (active).
In the case of `Cc1ccc(S(=O)(=O)Nc2cnccc2C(=O)Nc2nc(C(=O)O)cs2)cc1`, the result in test [1] was inactive. For the same compound, the Potency entry in test [2] is “inactive”.
As to `Cc1cc(S(=O)(=O)Nc2cnccc2C(=O)Nc2nc(-c3ccccc3)cs2)c(C)o1`, the result in test [1] was inactive. Moreover, the Potency in test [2] was 23.5 µM (active); in test [3], 3.43 µM (active).
`Cc1ccc(-c2csc(Nc3ccc(S(=O)(=O)Nc4nccs4)cc3)n2)cc1C`: in test [1], the compound was classed as inactive. In test [2], the Potency result is “inactive”. In test [3], the Potency was 4.32 µM (active).
For the compound `Cc1ccc(S(=O)(=O)Nc2cnccc2C(=O)Nc2nc(-c3ccc4c(c3)CCCC4)cs2)cc1`, the call in test [1] was inactive. For the same compound, the results for the Potency in test [2] and in test [3] were 20.9 µM (active) and 2.17 µM (active), respectively.
As for `O=C(Nc1nc(-c2ccccc2)cs1)c1ccncc1NS(=O)(=O)c1ccccc1Cl`, the compound was called inactive in test [1]. Moreover, the Potency result in test [2] was “inactive”. Also, the Potency in test [3] was 1.53 µM (active).
For the compound `CCc1ccc(S(=O)(=O)Nc2cnccc2C(=O)Nc2nc(-c3ccccc3)cs2)cc1`, the call in test [1] was inactive. Further, the Potency in test [2] is 20.9 µM (active); in test [3] it was 1.72 µM (active).
`C=C1C(=C/C=C2\CCC[C@]3(C)[C@@H]([C@H](C)/C=C/[C@H](C)C(C)C)CC[C@@H]23)C[C@@H](O)C[C@@H]1O`: in test [4], the viability (% of control) is -0.788%. Besides, in test [5], the viability, percent of control is -0.446%. The Potency result in test [6] was “inactive”. For the same compound, in test [7], the compound was called inactive.
Regarding `CC(C)(C)NC(=O)N1CCC(C(=O)Nc2ccc([S+](=O)([O-])Nc3nccs3)cc2)CC1`, the call in test [1] was inactive. Also, the Potency entry in test [2] and in test [3] was “inactive” each time.
In the case of `Nc1cccc(S(=O)(=O)Nc2cnccc2C(=O)Nc2nc(-c3ccccc3)cs2)c1`, the compound was called inactive in test [1]. The Potency entry in test [2] was “inactive”. In test [3], the Potency was 13.7 µM (active).
In the case of `Cc1ccc(-c2cc(C(=O)Nc3ccc(C(F)(F)F)cc3)c3ccccc3n2)cc1C`, in test [1], the outcome was inactive. For the same compound, in test [2], the Potency result is “inactive”.
With `Cc1ccc(S(=O)(=O)Nc2cnccc2C(=O)Nc2nc(-c3ccc(Cl)cc3)cs2)cc1`, in test [1], the compound was classed as inactive. Also, the Potency in test [2] was 23.5 µM (active); in test [3], 2.17 µM (active).
The like results for `CC(=O)Nc1ncc(S(=O)(=O)Nc2cnccc2C(=O)Nc2nc(-c3ccccc3)cs2)s1` were, in that order, “inactive”, “inactive” and 10.9 µM (active).
The like results for `Cc1ccc(C(=O)Nc2ccc(S(=O)(=O)Nc3nccs3)cc2)cc1C` were, in that order, “inactive”, “inactive” and 24.3 µM (active).
